# Compound activity (PubChem BioAssay)
# PLC-gamma1 inh: PLC-gamma1 (human) inhibition, primary screen; P19174; purified PLC-gamma1, fluorogenic substrate, fluorescence; inhibition, % at 12.2 µM; hit rate 0.84% among 370,000; in the data active means inhibition above about 9.5%
# ADAM10 inh: inhibits human ADAM10; inhibition, % at 7 µM; hit rate 0.62% among 370,000; recombinant ADAM10, EDANS/DABCYL FRET peptide cleavage, 3 h; O14672;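 active means inhibition above a per-campaign cutoff equal to the mean of compounds falling between control-based bounds plus 3 SD, cut at about 20% in these data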;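 further: 0% = DMSO wells while the 100% control is not disclosed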
# PLC-beta3 inh: PLC-beta3 (human) inhibition, primary screen; AID 720704; inhibition, % at 12.2 µM; Purified PLC-beta3, fluorogenic substrate, fluorescence; hit rate 0.18% among 370,000; in the data active means inhibition above about 11%;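 further: 0% = median of compound wells on plate and 100% = full blocker control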
# proKLK7 act: proKLK7 (human) activation, primary screen; P49862; activation, % at 7 µM; purified proKLK7, EDANS-DABCYL substrate fluorescence; 100% is mature enzyme control, 0% vehicle; hit rate 0.9% among 370,000;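 active means activation above the mean of all tested compounds plus 3 SD, computed per campaign excluding outliers beyond control limits, cut at about 13% in these data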
# HGIII-sPLA2 inh: Inhibits HGIII-sPLA2 liposome hydrolysis, primary screen; Q9NZ20; QFRET BODIPY PC-A2 liposome hydrolysis, fluorescence; inhibition, % at 12.2 µM; hit rate 0.56% among 370,000; AID 743126;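 active means inhibition above mean plus 3 SD of compounds lying within the high and low control bounds, cut at about 19% in these data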;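 further: 0% = median of test compound wells and 100% = no enzyme DMSO wells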
# ADAM17 inh: ADAM17 inhibition, QFRET primary screen. P78536. recombinant ADAM17, EDANS/DABCYL FRET peptide cleavage. inhibition, % at 6.95 µM. hit rate 0.83% among 370,000. AID 720648;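 active means inhibition above the mean of compounds lying between control limits plus 3 SD, set per campaign, cut at about 8.5% in these data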;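 further: 0% = DMSO-only wells as the low control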
# hGIII sPLA2 conf: human GIII-sPLA2 inhibition, confirmation. shares compounds with HGIII-sPLA2 inh. recombinant hGIII-sPLA2, BODIPY PC-A2 QFRET fluorescence. inhibition, % at 12.2 µM. hit rate 34% among 2,000. AID 743280;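 active means mean inhibition across triplicates above the hit cutoff set in the earlier primary screen, cut at about 19% in these data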;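 further: 0% = enzyme with DMSO and 100% = DMSO wells lacking enzyme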
# 535nm interf: counter-screen for HGIII-sPLA2 inhibitors: 535nm fluorescence interference; AID 743282; inhibition, % at 12.2 µM; hit rate 8.5% among 2,000; shares compounds with HGIII-sPLA2 inh; BODIPY FL product fluorescence interference, QFRET;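 active means average inhibition above the solvent-only control mean plus 3 SD, cut at about 6% in these data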;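 further: 0% = DMSO with substrate plus product and 100% = DMSO with substrate alone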
# 535nm interf DR: interferes with 535nm fluorescence in dose response counter-screen; AID 743455; IC50, µM; shares compounds with HGIII-sPLA2 inh; BODIPY FL product fluorescence interference, cell-free; 240 tested, under 10 active;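 active means IC50 at or below 10 µM; inactive means IC50 above 10 µM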
# Numbers without * were called inactive; . = not tested or not shown. An excerpt weighted towards active compounds, which were near 3.4% of everything screened.
SMILES,PLC-gamma1 inh,ADAM10 inh,PLC-beta3 inh,proKLK7 act,HGIII-sPLA2 inh,ADAM17 inh,hGIII sPLA2 conf,535nm interf,others
COC(=O)C(NC(C)=O)(Nc1ccc(C)cn1)C(F)(F)F (centres undefined),1,4,-9,0,20*,-10,4,-6,
Cc1cc(OCC(=O)N(C)c2ccccc2)cc2c1C(=O)CC(C)(C)O2,-4,-17,-6,0,5,-6,.,.,
Cc1ccc2nc(NNC(=O)c3ccc4c(c3)OCCO4)sc2c1,-2,4,-4,0,25*,-3,32*,0,535nm interf DR=>122
Cc1cccc(NC(=O)CN2CCN(C(=O)C3CCC3)CC2)c1C,-4,-13,-3,0,21*,-1,-7,-5,
CN(C)c1cccc(C(=O)NNC(=S)NC2CC3CCC2C3)c1 (centres undefined),-27,-25,-42,0,20*,-8,25*,3,
Cc1ccc(NC(=S)N/N=C2/CCCCc3ccccc32)cc1,3,6,-9,-1,24*,2,31*,-3,535nm interf DR=>122
O=C(NC(=S)N1CCCCCC1)c1cccc([N+](=O)[O-])c1,0,-11,-7,0,20*,-5,15,-3,
O=C(Nc1nnc([C@H]2C[C@H](O)[C@@H](CO)O2)s1)C(c1ccccc1)c1ccccc1,-1,-17,-1,-1,2,-5,.,.,
Cc1ccccc1NC(=S)NC(=O)c1cncc(Br)c1,1,2,4,0,23*,4,7,2,
Nc1ccc2nc(-c3cccnc3)[nH]c2c1,-37,-10,-39,0,11,-5,.,.,
Cc1ccc(S(=O)(=O)N2CCCC2C(=O)N2CCN(c3ccccc3)CC2)cc1 (centres undefined),0,2,4,0,-3,2,.,.,
O=C1CN(C(=O)c2ccc(Cl)c([N+](=O)[O-])c2)c2ccccc2N1,1,4,-11,-1,15,-4,.,.,
N#Cc1c(Cl)cccc1N1CCC(C(N)=O)CC1,-32,-85,-34,0,-1,-28,.,.,
CC(C)C(=O)NC(c1ccc(Cl)cc1Cl)c1ccc2cccnc2c1O (centres undefined),-34,7,-28,0,25*,4,32*,0,
O=C(NNC(=O)c1ccc2ccccc2c1O)c1ccccc1Cl,-6,-6,-6,-1,31*,-3,37*,3,535nm interf DR=>122
CCCCCN1CCCCC(NC(=O)c2cccc(F)c2)C1=O (centres undefined),-1,-4,1,0,-2,-1,.,.,
O=C(O)/C=C/C(=O)Nc1ccc(Oc2ccccc2)cc1,0,-1,-6,0,3,0,.,.,
COCCCNC(=S)N/N=C/c1ccc2c(c1)OCO2,9,-7,2,0,24*,-4,12,-3,
CCC(Nc1ccc(OC)cc1)C(=O)N/N=C/c1ccc([N+](=O)[O-])cc1 (centres undefined),0,-1,1,0,20*,-6,16,-5,
COCc1cc(N2CCNC[C@@H]2C)ccc1N1CCS(=O)(=O)CC1,1,-13,3,0,-1,-3,.,.,
CC(OC(=O)c1nn(C)c(=O)c2ccccc12)C(=O)NC1CCCCC1C (centres undefined),2,-9,-5,0,19*,-2,-2,-5,
COc1ccc(NC(=O)CCSc2ccc(C)cc2)cc1S(=O)(=O)Nc1ccccc1Cl,4,16,2,0,-26,4,.,.,
O=S(=O)(c1ccc(-c2n[nH]c(=S)o2)cc1)N1CCCC1,-97,-2,-130,0,21*,1,18,-3,
CCN(CC(=O)NCCC1=CCCCC1)S(=O)(=O)c1ccccc1,-1,0,-4,0,-7,-2,.,.,
COc1cc2c(NCCCCCCO[N+](=O)[O-])ncnc2c(OC)c1OC,-6,-21,-8,0,3,-6,.,.,
